TDP1 cell noCPT: qHTS for Inhibitors of human tyrosyl-DNA phosphodiesterase 1 (TDP1): qHTS in cells in absence of CPT; DT40 Tdp1-/- hTDP1 cells, no CPT, ATP luminescence, 48 h; Potency, µM (doses to about 46.2 µM), for the others: at the highest dose activity change, negative = growth inhibition, usual class: inhibitors; 420,000 tested, 15% active; AID 686978, 2013; further: potency means the concentration at half of the fitted maximal effect; nearly all actives have a fitted effect of over 55% in size
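DT40 Tdp1-/-;hTDP1 cells, no CPT (DMSO vehicle only), 400 cells/well; compounds pin-transferred; ≥48 hr, 37 °C; CellTiter-Glo 30 min RT dark, luminescence read.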
IL-1B inflam inh: blocks inflammasome-driven IL-1 beta release. THP-1 LPS/ATP IL-1B secretion, AlphaLISA, 16 h; stronger effect = lower value. activity change, % at 57.5 µM. 360,000 tested, 4.7% active; in the data active means activity change below about -50%; inconclusive means mostly about -30% to -49%
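THP-1 cells pretreated 1 hr with compounds (up to 57.5 uM final), then stimulated with LPS (250 ng/mL final) plus ATP (1.25 mM final); secreted IL-1B measured by AlphaLISA after 16 hr, decreased signal indicating inhibition.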
12-LOX inh: blocks human arachidonate 12S-lipoxygenase; purified 12hLO, xylenol orange hydroperoxide absorbance; Potency, µM (titrated, usually from 108 µM), without a hit: at the top dose activity change, negative = inhibition, usual class: inhibitors; 580,000 tested, 1.1% active; further: potency means the concentration at half of the fitted maximal effect
Target sequence (P18054 whole entry, looked up): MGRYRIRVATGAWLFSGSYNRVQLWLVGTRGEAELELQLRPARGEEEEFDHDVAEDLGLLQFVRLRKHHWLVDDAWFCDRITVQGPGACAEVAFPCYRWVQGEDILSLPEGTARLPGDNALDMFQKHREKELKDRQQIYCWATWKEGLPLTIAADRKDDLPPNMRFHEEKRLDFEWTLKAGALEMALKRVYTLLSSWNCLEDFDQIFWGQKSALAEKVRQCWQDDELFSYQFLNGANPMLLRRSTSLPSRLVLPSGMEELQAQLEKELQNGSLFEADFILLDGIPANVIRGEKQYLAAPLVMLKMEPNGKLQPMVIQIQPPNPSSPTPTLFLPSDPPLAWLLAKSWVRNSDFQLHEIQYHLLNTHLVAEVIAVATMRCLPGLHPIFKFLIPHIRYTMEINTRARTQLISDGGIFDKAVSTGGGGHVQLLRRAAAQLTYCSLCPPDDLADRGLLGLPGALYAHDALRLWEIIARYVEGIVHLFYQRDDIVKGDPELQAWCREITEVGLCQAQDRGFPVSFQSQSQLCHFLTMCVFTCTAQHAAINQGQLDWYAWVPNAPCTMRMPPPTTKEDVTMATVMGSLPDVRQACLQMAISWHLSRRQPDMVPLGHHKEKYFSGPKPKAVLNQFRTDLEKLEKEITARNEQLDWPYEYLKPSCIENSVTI
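Hydroperoxide product was detected by ferrous iron/xylenol orange as the 573 to 405 nm absorbance ratio. Arachidonic acid at 40 uM (final) was turned over for 30 min at room temperature by 150 nM human 12hLO, pH 7.0 Hepes buffer, after 15 min compound preincubation.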
DT40 TDP1 CPT: DT40-hTDP1 cell growth loss with CPT | chicken DT40 Tdp1-/-;hTDP1 cells + 20 nM CPT, ATP luminescence, 48 h | Potency, µM (highest dose often 46.2 µM), inactives show at the top dose activity change, negative = growth inhibition, usual class: inhibitors | 420,000 tested, 12% active | AID 686979; further: potency means the concentration at half of the fitted maximal effect; nearly all actives have a fitted effect of over 55% in size
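Chicken DT40 Tdp1-/- cells stably complemented with human TDP1 were seeded at 400 cells/well in medium containing 20 nM camptothecin, exposed to pin-transferred compounds, and grown at 37 °C for at least 48 hr. Viability was read as ATP luminescence.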
HT1080 IDH1KD tx: HT-1080 IDH1 knockdown cell toxicity (counter line) | Potency, µM (highest dose often 46.1 µM), without a hit: top-dose activity, negative = toxicity, usual class: cytotoxic | 360,000 tested, 2% active | HT-1080 IDH1 knockdown viability, ATP luminescence, 48 h;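 further: potency means the concentration at half of the fitted maximal effect; 0% = DMSO wells and -100% = cell-free medium wells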
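Viability of IDH1-knockdown HT-1080 fibrosarcoma cells was assessed by CellTiter-Glo after 48 h at 37 °C with titrated compound; concentration-effect curves were classified by fit quality and response size.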
HT1080NT lethal: kills 2HG-producing HT-1080-NT fibrosarcoma cells | 360,000 tested, 1.6% active | HT-1080-NT fibrosarcoma viability, CellTiter-Glo ATP luminescence, 48 h | Potency, µM (series often up to 46.1 µM), inactives show at the highest dose activity, negative = less viability, hits mostly cytotoxic;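 further: NT is the 2HG producing partner of a matched IDH1 knockdown line; potency means the concentration at half of the fitted maximal effect; 0% = DMSO-treated cells and -100% = media-only wells without cells; nearly all actives have a fitted effect of over 55% in size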
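750 cells/well, RPMI + 5% FBS; 2 h settle, compound pin-transfer, 48 h at 37 degrees C. CellTiter-Glo 10 min RT, luminescence. Normalized to DMSO and media-only wells.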
* hit, by the source's call; ? = inconclusive; nt = no result given; [ ] = remark or other dose. This excerpt belongs to a sample that is enriched for hits. Unless noted, the call rests on the fitted dose curve; in most records, active means well fitted curve in the direction sought with a large enough effect; inconclusive means small, poorly fitted or top-dose-only effect, or another doubt; inactive means no such curve, though single readings can be large; an effect the other way counts as inactive or inconclusive. Unless noted, on the % scale 0 is the no-effect control and ±100 the full control effect.

SMILES | TDP1 cell noCPT | IL-1B inflam inh | 12-LOX inh | DT40 TDP1 CPT | HT1080 IDH1KD tx | HT1080NT lethal
CC(NC(=O)CSc1cccs1)C1CCCO1 (stereo not drawn) | nt | nt | -3.7% | nt | nt | nt
Cc1cnc(C(=O)N2CCC3(CC2)CC(N(Cc2ccccc2)C2CC2)CCO3)cn1 (stereo not drawn) | nt | nt | 6.9% | nt | nt | nt
CS(=O)(=O)N1Cc2ccccc2CC2(CCCCN2Cc2cccnc2)C1 (stereo not drawn) | nt | nt | -6.2%[6.33 µM] | nt | nt | nt
COc1ccc(Br)cc1/C=c1\sc2nc(-c3ccco3)nn2c1=O | ? | -6.0 | 22.4µM* | ? | 7.7% | 4.0%
O=C(O)CSc1cc(Cl)ccc1Cl | nt | nt | 7.1% | nt | nt | nt
O=C(COc1ccc([N+](=O)[O-])cc1Cl)NCCc1ccccc1 | ? | 3.7 | -14.1% | -14.7% | 17.4% | 10.1%
O=C(O)COc1ccc(-c2nccc3c2C(=O)N(Cc2cccc(C(F)(F)F)c2)CC(COc2cccc(F)c2)O3)cc1 (stereo not drawn) | nt | nt | 4.2% | nt | nt | nt
COc1ccc(/C=N/NC(=O)CCC(=O)Nc2ccccc2)cc1OC | -22.9% | -4.7 | 5.4% | -4.1% | 0.0% | -12.3%
O=C(CCS(=O)(=O)c1ccccc1)N(Cc1cccnc1)c1nc2c(Cl)cccc2s1 | 5.17µM* | nt | 2.4% | 5.17µM* | nt | nt
COc1ccc(N(C)S(=O)(=O)c2cccc(C(=O)OCC(=O)N(C)c3ccccc3)c2)cc1 | 20.6µM* | -8.1 | 3.5% | ? | -25.5% | 1.2%
COc1cc2nc(N3CCCN(C)CC3)nc(N3CCN(C)CC3)c2cc1OC | 15.8µM* | nt | nt | 14.1µM* | -10.9% | -14.2%
Cc1ccc(/C=c2\sc3nc(-c4ccco4)nn3c2=O)o1 | 23.1µM* | 17.6 | nt | -73.2% | -9.1% | -14.4%
C/C(=N\O)c1ccc(-n2cccc2)cc1 | nt | nt | -5.2% | nt | nt | nt
CCN(CC)c1ccc(S(=O)(=O)N2CCCCC2)cc1NC(=O)C1CSC2(C)CCC(=O)N12 (stereo not drawn) | 9.2µM* | -50.1* | 30.7% | ? | -6.2% | -6.7%
C=CCNCCCCOc1cccc(Br)c1 | -21.9% | -64.7* | -18.8% | -6.2% | -5.4% | -6.9%
COc1cc(C=c2c3ccccc3n3c2cc(-c2ccccc2)[n+]3C)cc(OC)c1OC | 4.61µM* | -26.2 | ? | 5.17µM* | ? | -15.4%
CCNC(=O)CN(CC)CCc1ccccc1 | nt | nt | 5.6% | nt | nt | nt
Cc1ccc(-n2c(C)cc(C(=S)N3CCOCC3)c2C)cc1C | 14.6µM* | -67.3* | -23.6% | 23.1µM* | 17.4%[9.24 µM] | ?
Nc1ccc2nc(-c3ccccc3)c(-c3ccccc3)nc2c1 | 20.6µM* | 30.5 | -22.2% | ? | -1.7% | -3.9%
CC(=O)Nc1ccc(NC(=O)CCn2cnc3c2c(=O)n(C)c(=O)n3C)cc1 | nt | nt | -2.6% | nt | nt | nt
CC1CCC(C(C)C)C(OCC(O)CNC(C)C)C1 (stereo not drawn) | ? | -10.4 | -5.0% | 23.1µM* | -9.4% | -15.6%
O=C1CN(C(=O)CSc2nc3ccccc3c(=O)n2Cc2ccc(F)cc2)c2ccccc2N1 | ? | -71.0* | 1.5% | -27.9% | -24.6% | -24.7%
CCN(CC)c1ncnc2c1ncn2[C@H]1CN(Cc2cccnc2)C[C@@H](CO)O1 | -8.1% | -56.9* | 6.2% | -22.0% | 2.2% | ?
COc1ccc2nc(/N=C(\N)NC(=O)N3c4ccccc4Sc4ccccc43)nc(C)c2c1 | 16.4µM* | 3.9 | ? | 13µM* | -12.3% | 6.9%
CC(OC(=O)c1csc(NCc2ccccc2)n1)C(=O)NC1(C#N)CCCCC1 (stereo not drawn) | nt | nt | -11.9% | nt | nt | nt
SMILES | TDP1 cell noCPT | IL-1B inflam inh | 12-LOX inh | DT40 TDP1 CPT | HT1080 IDH1KD tx | HT1080NT lethal
COc1ccc(S(=O)(=O)NCCc2nnc3ccc(SCC(=O)Nc4ccccc4C)nn23)cc1 | -15.9% | nt | 0.0% | -7.5% | nt | nt
Cc1c(Cl)cccc1NC(=O)CC(O)(c1nccn1C)C(F)(F)F (stereo not drawn) | nt | nt | 0.4% | nt | nt | nt
O=C(CCCCn1c(=O)c2ccccc2n(CC(=O)Nc2ccc(F)cc2)c1=O)NCc1ccco1 | ? | -21.4 | 1.0% | 9.2µM* | -8.4%[9.24 µM] | -1.9%
Cc1nc2c(c(-c3ccc(Cl)cc3)n1)CN([S+](=O)([O-])c1ccccc1)CC2 | nt | nt | 11.1% | nt | nt | nt
Cc1nc(N)c(C#N)c(-c2ccc3c(c2)OCO3)c1C | 9.5% | 16.8 | -0.2% | -22.1% | 9.4% | -1.0%
O=C1Nc2ccccc2CNC12CCN(CC1CC1)CC2 | nt | nt | 1.7%[12.5 µM] | nt | nt | nt
O=C(Nc1ccccc1)c1ccc(S(=O)(=O)NCc2cccnc2)cc1 | ? | 9.2 | -22.3% | -50.4% | -16.0% | -25.5%
COc1ccc(S(=O)(=O)N2CCN(C3CCN(Cc4ccccc4)CC3)CC2)cc1 | ? | -16.2 | -9.7% | -20.0% | -10.7% | -10.9%
CNCCCCOc1ccccc1Cc1ccccc1 | 8.41µM* | nt | 17.4% | 7.5µM* | nt | nt
Cc1nnc(NC(=O)CCS(=O)(=O)c2ccccc2)s1 | ? | -92.8* | 4.4% | 16.4µM* | ? | ?
COc1ccc(-n2cc(CNCCCn3ccnc3)c(-c3cccc(F)c3)n2)cc1 | -20.6% | ? | ? | ? | ? | -25.1%
Cc1cnc(CCNC(=O)CC(C)C)n1Cc1ccc(F)cc1 | nt | nt | 37.0% | nt | nt | nt
Cc1ccc(/C=N/N2CCN(Cc3ccc(C)cc3)CC2)cc1 | -12.3% | 2.2 | -108.3% | 1.4% | 2.2% | 3.7%
c1ccc(-c2n[nH]c(-c3ccccn3)n2)cc1 | ? | -12.1 | 0.0% | ? | 5.8µM* | 8.2µM*
CCc1ccc2nc(SCC(=O)N(CC)CC)c(C#N)cc2c1 | 14.6µM* | -5.3 | -10.7% | 20.6µM* | -1.8% | -1.1%
CCOc1cc(NC(=O)c2ccco2)c(OCC)cc1NC(=O)COc1ccccc1C | 4.11µM* | -9.9 | -5.1% | 4.61µM* | 2.1% | 6.4%
O=C(C[n+]1cc(-c2ccc(F)cc2)n2c1CCC2)N1c2ccccc2Sc2ccccc21 | 13µM* | -50.1* | -11.1% | 14.6µM* | -12.4% | -12.5%
CCN(CC)C(=O)CC[C@@H]1CNC(=O)[C@@H]2C[C@H](NC(=O)c3ccc(N(C)C)cc3)CN12 | nt | nt | 14.7%[176 µM] | nt | nt | nt
OCC1(Cc2ccccc2C(F)(F)F)CCN(Cc2ccccc2)CC1 | ? | -61.0* | -0.1% | ? | -13.3% | -23.8%
Cc1cc2oc(=O)cc(CN3CCN(C(=O)C4COc5ccccc5O4)CC3)c2cc1C (stereo not drawn) | nt | nt | -24.8% | nt | nt | nt
CCN1C(=O)/C(=C\C(=O)c2cccs2)c2cc(Br)ccc21 | 14.6µM* | -7.2 | ? | 13µM* | -7.6% | -18.7%
